# Most compounds without a hit are left out; they make up all but 3.9% or so of the library.
# HIF-2a inh – HIF-2a reporter inhibitors, primary screen, luminescence, 786-0 RCC cells. 786-0 RCC cells HIF-2a reporter, luciferase luminescence, overnight. 360,000 tested, 0.72% active. inhibition, % at 18.8 µM;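 active means inhibition of the luminescence signal of 40% or more relative to plate controls, in a single-dose primary screen at 18.75 µM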
# C8 TRAIL sens – viability loss with TRAIL in NB7+C8 cells, primary screen, TRAIL sensitizer project, cell-based, ATPlite luminescence. 360,000 tested, 1% active. inhibition (viability loss, TRAIL sensitization), % at 10 µM. AID 624354, 2012;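 active means compounds causing at least 50% loss of cell viability in the single-dose screen, relative to plate controls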
# TROY NFkB inh – inhibitors of TROY-driven NF-kB signaling, primary screen, Q293 LMP1-TROYcd cells, NF-kB luciferase, uHTS; 360,000 tested, 0.98% active; inhibition, % at 10 µM; Q293 LMP1-TROYcd NF-kB luciferase reporter, 4 h;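 active means compounds whose plate-normalised and pattern-corrected inhibition of the luciferase reporter signal at the single screening dose is 50% or more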
# aSyn UTR inh – MLPCN primary screen, SNCA 5' untranslated region; alpha-synuclein 5'UTR reporter, inhibitor activity; 300,000 tested, 0.82% active; inhibition, % (tested at 7.5 µM); in the data active means inhibition above about 60%;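 further: H4 neuroglioblastoma cells stably carrying SNCA 5'UTR luciferase fusion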
# TWEAK-Fn14 inh – inhibitors of TWEAK-Fn14 signaling, primary screen, luciferase reporter cells, uHTS. inhibition, % at 10 µM. AID 1159606, 2016. 360,000 tested, 2% active. TWEAK-stimulated Fn14 reporter cells, luciferase luminescence, 8 h; in the data active means inhibition above about 50%
# HSP90 inh – HSP90 inhibitors, primary screen, cell lysate, luminescence. Heat shock protein HSP 90 (rabbit reticulocyte lysate; luciferase refolding). Rabbit reticulocyte lysate, luciferase refolding luminescence, 3 h. inhibition, % at 5.6 µM. 290,000 tested, 0.91% active;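 active means inhibition above the screen-wide mean plus 3 SD, computed separately per campaign, cut at about 16% in these data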;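 further: inhibitors lower the luminescence because luciferase stays unfolded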
# A number is an active result; i = inactive; nt = no result given.
SMILES,HIF-2a inh,C8 TRAIL sens,TROY NFkB inh,aSyn UTR inh,TWEAK-Fn14 inh,HSP90 inh
CC(=O)c1ccc(NC(=O)c2ccc(C)c(S(=O)(=O)N3CCOCC3)c2)cc1,i,i,i,i,i,i
CCOC(=O)N1CCN(S(=O)(=O)c2ccc(C(=O)NNc3nc4c(C)cccc4s3)cc2)CC1,i,i,i,i,i,i
Cc1ccc(Nc2nc(-c3cccs3)cs2)nc1,i,64.9,70.5,i,74.7,16.6
COc1cc(-c2noc(C)c2-c2ccc3[nH]ccc3c2)cc(OC)c1OC,i,i,i,i,56,i
Cc1cccn2c(=O)c3cc(S(=O)(=O)c4ccc(F)cc4)c(=N)n(Cc4ccco4)c3nc12,i,i,i,i,56,i
COc1ccc(/C=C2/SC(=O)N(CCC(=O)Nc3ccccc3C(=O)O)C2=S)cc1,57.1,i,i,i,i,i
CCOC(=O)CNC(=O)CSc1ncnc2c1cnn2-c1ccc(Cl)cc1,i,i,i,i,i,i
CC(/C=N/NC(=O)c1n[nH]c2c1CCC2)=C\c1ccccc1,i,47.1,i,i,i,i
Nc1cccc(-c2nc3cc(S(=O)(=O)c4ccc5oc(-c6cccc(N)c6)nc5c4)ccc3o2)c1,i,i,i,i,i,i
COc1cc(N(C)C)ccc1C=c1c2ccccc2n2c1cc(-c1ccccc1)[n+]2C,90,54,58,nt,88,nt
CN(C)c1ccc(C=c2c3ccccc3n3c2cc(-c2ccccc2)[n+]3C)cc1,90,54,53,nt,97,nt
CC(Nc1ccc(Br)cc1)C(=O)NC(=O)NC1CCCCC1 (configuration not stated),i,i,i,nt,i,nt
CC1=C(C(=O)N2CCOCC2)CC(CC(=O)NCCN2CCOCC2)C(=O)N1Cc1ccccc1 (configuration not stated),i,i,i,nt,i,nt
Cc1ccc2c(c1C)C(=O)C(=O)N2,i,i,i,nt,i,nt
CCOc1ccccc1N(C(=O)c1snc(C(N)=O)c1N)C(C(=O)NCc1ccccc1)c1ccc(O)cc1 (configuration not stated),i,i,i,i,85.5,i
Cc1ccc(Nc2ncc3c(=O)[nH][nH]c(=O)c3n2)cc1,i,i,i,nt,i,nt
O=S(=O)(c1ccccc1)c1nnn2c1nc(NC1CCN(Cc3ccccc3)CC1)c1ccccc12,i,76,i,i,i,i
C[C@@H]1CN([C@@H](C)CO)C(=O)CCCn2nncc2CO[C@@H]1CN(C)S(=O)(=O)c1ccccc1,i,i,i,nt,i,nt
Cc1ccc(NC(=O)COC(=O)CCC2CCCC2)c(Br)c1,i,i,i,nt,i,nt
O=C(Nc1ccc(C(O)c2ccccc2)cc1)[C@@H]1O[C@H](CO)[C@@H](O)[C@H]1O (some centres not stated),i,i,i,nt,i,nt
O=C(NNc1nc(=O)c2cccnc2s1)c1ccccc1O,i,52.5,i,i,i,i
O=C(CN1CCC(NC(=O)c2cccc(F)c2)CC1)Nc1ccc(Br)cc1,i,i,i,68,i,i
COc1cccc(/C=N/Nc2nc(Nc3ccc([N+](=O)[O-])cc3)nc(N3CCCC3)n2)c1O,i,i,i,65,i,i
COc1cccc(-c2cnc(C(O)c3ccc(Cl)cc3)[nH]2)c1 (configuration not stated),i,i,i,nt,i,nt
Cc1ccc(-c2nc(S(=O)(=O)c3ccc(C)cc3)c(N3CCOCC3)o2)cc1,i,i,i,i,65,i
SMILES,HIF-2a inh,C8 TRAIL sens,TROY NFkB inh,aSyn UTR inh,TWEAK-Fn14 inh,HSP90 inh
COC(=O)[C@@H]1ON2OCC(C)=C3CCCC[C@@]32[C@H]1C(=O)OC,i,i,nt,nt,nt,nt
Clc1cccc(Cl)c1/C=C/c1nc2ccccc2[nH]1,i,67.8,i,i,i,i
CCCCOCCCNC(=S)Nc1ccc(S(=O)(=O)N2CCOCC2)cc1,i,i,i,i,i,i
COc1ccc2[nH]c(C(=O)N3CCC(CO)(Cc4cccc(C(F)(F)F)c4)CC3)c(C)c2c1,i,i,52.7,i,i,i
O=C(/C=C/c1cccc([N+](=O)[O-])c1)NC(=S)Nc1ccc(CN2CCOCC2)cc1,i,i,i,i,63,i
C[C@H]1CN([C@@H](C)CO)S(=O)(=O)c2ccc(Br)cc2O[C@H]1CN(C)C(=O)Cc1ccccn1,i,i,i,nt,i,nt
O=C(Nc1cccc2[nH]ncc12)c1ccc(F)cc1,i,i,i,i,58.9,i
O=C1NC[C@@H](CCCCN2C[C@H](Cc3ccccc3)N(CC3CCCCC3)C(=O)C2=O)N(CC2CCCCC2)C1=O,i,i,i,nt,i,nt
C=CCn1c(SCC(=O)N2CC(=O)Nc3ccccc32)nc2scc(-c3cccs3)c2c1=O,i,i,i,i,52,i
CN(CCc1ccccc1)C(=O)CC1C(=O)NCCN1Cc1ccccn1 (configuration not stated),i,i,i,nt,i,nt
NC(N)=N/N=C/c1ccc(OCc2ccccc2)c(OCc2ccccc2)c1,i,i,i,106,i,i
Fc1ccc(-c2nc(-c3cnccn3)no2)c(Cl)c1,i,60.2,i,i,i,i
CN(c1ccc(Cl)cc1)c1cc(=O)n(C)c2ccccc12,i,i,i,i,i,i
COc1ccc(C2=CC(=O)C=CC2=O)cc1,nt,nt,nt,i,nt,i
CC(C)(C)CNC(=O)C1(C)CCN1C(=O)c1ccccc1CCc1ccccc1 (configuration not stated),i,i,i,nt,i,nt
COc1ccc2c(CN3CCCCCCC3)cc(=O)oc2c1,i,i,i,nt,i,nt
COc1cc(NC(=S)NCCC(c2ccccc2)c2ccccc2)c(OC)cc1Cl,i,i,53,i,i,i

# Compound activity: PubChem, several laboratories
